Laboratory results published in PubChem BioAssay AID743326 (National Center for Advancing Translational Sciences (NCATS), 2014).
Values without a mark were called inactive. Activity calls are given as the source filed them. Calls follow the shape of the full dose curve. Numbered stars: 1 amine (or outer) side, 2 acyl side, 3 side chain; on linkers, the order of the positions; unused ones are H or OH. Bridge positions count the residues as written; N and C are the ends. Square brackets hold non-standard residues; d marks the D form. Peptide text beside a SMILES is read from it. I, II: the chains in the order shown. Actinocin(9to1) = Cc1c2oc3c(C)ccc(C(=O)[*:1])c3nc-2c(C(=O)[*:2])c(N)c1=O; NMeV = CN[CH](C(=O)O)C(C)C; Sar = CNCC(=O)O

Assay: qHTS profiling of Chloroquine Analogs as inhibitors of Plasmodium falciparum (DD2) proliferation
Details: Potency: Plasmodium falciparum Dd2 proliferation inhibition; series mostly up to 28.7 µM; activity change, negative = inhibition: at the top concentration
Description: Plasmodium falciparum is a virulent malarial parasite that kills 1-2 million people worldwide each year. Transmitted by mosquitoes, the sporozoite form of the parasite enters the blood stream to infect hepatocytes, where they become merozoites that infect red blood cells (erythrocytes). Within erythrocytes, merozoites begin a […] cycle of growth and division, after which the parasite is released to infect new red blood cells. Gametocytes, which form within erythrocytes as well, circulate in the bloodstream and are ingested by the mosquito, thereby completing the life cycle. To profile malarial isolates for differential chemical responses and to identify inhibitors of malarial growth, an assay that measures P. falciparum growth and replication within erythrocytes was employed. This assay uses a DNA binding fluorescent dye (SYBR Green) to detect parasite DNA following cell lysis. Because mature erythrocytes lack DNA, only Plasmodium-derived DNA is detected.
The SYBR Green viability assay was adapted from a method described previously (Plouffe et al., 2008). For screening 3 ul culture medium was dispensed into 1536 well black clear bottom plates (Aurora Biotechnologies) using a Multidrop Combi (Thermo Fisher Scientific Inc.), 23 nL compounds in DMSO were added by a pin tool (Kalypsys), and 5 ul of erythrocytes infected with P. falciparum (0.3% parasitemia, 2.5% hematocrit final concentration) were added. The plates were incubated at 37 C in a humidified incubator in 5% CO2 for 72 h, and 2 ul lysis buffer (20 mM Tris HCl, 10 mM EDTA, 0.16% saponin, 1.6% triton X, 10X SYBR Green I supplied as 10,000X […] by Invitrogen) was added to each well. The plates were mixed for 25 sec with gentle shaking and incubated overnight at room temperature in the dark. The following morning, fluorescence intensity at 485(14) nm excitation and 535(25) nm emission wavelengths was measured on an EnVision (Perkin Elmer) plate reader. Plate reads were normalized relative to the control inhibitor (0.29 uM artemisinin) and vehicle (DMSO) wells present on each plate and then corrected by an algorithm using vehicle-only control plates at the beginning and end of the compound plate stack.

Row | SMILES | activity change, negative = inhibition | Potency
1 | CCc1nc(N)nc(N)c1-c1ccc(Cl)cc1 | -2.13% | –
2 | COc1cc(NC(C)CCCN)c2ncccc2c1 (configuration not stated) | 193% [at 14.2 µM] | –
3 | CC(C)(C)c1cc(O)c(CN)c(C(C)(C)C)c1 | 180% | –
4 | CNCCCCOc1ccccc1Cc1ccccc1 | 206% | –
5 | CCCC(=O)O[C@]1(C(=O)CCl)[C@H](C)C[C@@H]2[C@H]3CCC4=CC(=O)C=C[C@]4(C)[C@@]3(F)C(=O)C[C@@]21C | 173% | –
6 | C[C@@H]1CCC2[C@@H](C)[C@@H](O)O[C@@H]3O[C@@]4(C)CC[C@@H]1[C@@]23OO4 (some centres not stated) | -102% | –
7 | CCN(CC)CCCC(C)Nc1ccnc2cc(Cl)ccc12 (configuration not stated) | 193% | –
8 | CC[C@H]1OC(=O)[C@H](C)[C@@H](O[C@H]2C[C@@](C)(OC)[C@@H](O)[C@H](C)O2)[C@H](C)[C@@H](O[C@@H]2O[C@H](C)C[C@H](N(C)C)[C@@H]2O)[C@](C)(O)C[C@@H](C)CN(C)[C@H](C)[C@@H](O)[C@]1(C)O | -94.5% | –
9 | CN1CCN(CCCN2c3ccccc3Sc3ccc(S(=O)(=O)N(C)C)cc32)CC1 | – | 1140 nM (active)
10 | CN(C)c1ccc2nc3ccc(=[N+](C)C)cc-3sc2c1 | – | 6.9 nM (active)
11 | CCOc1ccccc1O[C@H](c1ccccc1)[C@H]1CNCCO1 | 201% | –
12 | C#C[C@]1(O)CC[C@@H]2[C@H]3CCC4=CC(=O)CC[C@H]4[C@H]3C(=C)C[C@@]21CC | -96.6% | –
13 | C[C@@H]1[C@@H](CC(C[C@H]2O[C@@H]3O[C@]4(C)CC[C@@H]5[C@H](C)CC[C@@H]([C@H]2C)[C@@]35OO4)C(=O)NCc2ccc(F)cc2)O[C@@H]2O[C@]3(C)CC[C@H]4[C@H](C)CC[C@@H]1[C@@]24OO3 (some centres not stated) | -100% | –
14 | Cc1c2oc3c(C)ccc(C(=O)NC4C(=O)NC(C(C)C)C(=O)N5CCCC5C(=O)N(C)CC(=O)N(C)C(C(C)C)C(=O)OC4C)c3nc-2c(C(=O)NC2C(=O)NC(C(C)C)C(=O)N3CCCC3C(=O)N(C)CC(=O)N(C)C(C(C)C)C(=O)OC2C)c(N)c1=O (configuration not stated) (I: TVP[Sar][NMeV] / II: TVP[Sar][NMeV]; ester I:1-I:C, II:1-II:C; linker I:N-II:N via Actinocin(9to1); configuration not given here) | – | 2.4 nM (active)
15 | COc1ccc2nc3cc(Cl)ccc3c(Nc3cc(CN4CCCC4)c(O)c(CN4CCCC4)c3)c2n1 | -103% | –
16 | COc1cccc(CCc2ccccc2OCC(CN(C)C)OC(=O)CCC(=O)O)c1 (configuration not stated) | – | 943 nM (active)
17 | CSc1cccc(NC(=O)CC[C@H]2O[C@@H]3O[C@]4(C)CC[C@H]5[C@H](C)CC[C@@H]([C@@H]2C)[C@@]35OO4)c1 | – | 26.6 nM (active)
18 | C=CCON=C(C[C@H]1O[C@@H]2O[C@]3(C)CC[C@@H]4[C@H](C)CC[C@@H]([C@H]1C)[C@@]24OO3)[C@H]1O[C@@H]2O[C@]3(C)CC[C@H]4[C@H](C)CC[C@@H]([C@@H]1C)[C@@]24OO3 | 197% | –
19 | CN(C)CC/C=C1\c2ccccc2COc2ccccc21 | – | 1430 nM (active)

Row | SMILES | activity change, negative = inhibition | Potency
20 | O=C(C[C@@H]1NCCC[C@@H]1O)Cn1cnc2ccccc2c1=O | -101% | –
21 | CC[C@@H](C)[C@H]1O[C@]2(CC[C@H]1C)C[C@@H]1C[C@@H](CC=C(C)[C@@H](O[C@H]3C[C@H](OC)[C@@H](O[C@H]4C[C@H](OC)[C@@H](O)[C@H](C)O4)[C@H](C)O3)[C@@H](C)C=CC=C3CO[C@@H]4[C@H](O)C(C)=C[C@@H](C(=O)O1)[C@]34O)O2 | -103% | –
22 | O=C1C(=O)c2ccccc2C(O)=C1C1CCC(c2ccc(Cl)cc2)CC1 (configuration not stated) | -99.4% | –
23 | O=C(Nc1ccc(Cl)cc1)Nc1ccc(Cl)c(Cl)c1 | 176% | –
24 | CN1C[C@H](C(=O)N[C@]2(C)O[C@@]3(O)[C@@H]4CCCN4C(=O)[C@H](Cc4ccccc4)N3C2=O)C[C@@H]2c3cccc4[nH]cc(c34)C[C@H]21 | 180% | –
25 | Cn1cncc1[C@@](N)(c1ccc(Cl)cc1)c1ccc2c(c1)c(-c1cccc(Cl)c1)cc(=O)n2C | 193% | –
26 | COc1cc2c(cc1C(F)(F)F)N(C(=O)Nc1cc(F)cc(-c3cccnc3)c1)CC2 | 177% | –
27 | O=C(O)c1cn(C2CC2)c2cc(N3CCNCC3)c(F)cc2c1=O | -13.3% | –
28 | C=CC(C)=C[C@@]1(C)SC(=O)C(C)=C1O | 0.0824% | –
29 | Clc1ccc(COC(Cn2ccnc2)c2ccc(Cl)cc2Cl)c(Cl)c1 (configuration not stated) | -98.7% [at 14.2 µM] | –
30 | COc1cc(C=CC(=O)CC(=O)C=Cc2ccc(O)c(OC)c2)ccc1O | – | 5300 nM (active)
31 | CN([C@@H](Cc1ccc(OS(=O)(=O)c2cccc3cnccc23)cc1)C(=O)N1CCN(c2ccccc2)CC1)S(=O)(=O)c1cccc2cnccc12 | 200% | –
32 | CC(C)N=C(N)N=C(N)Nc1ccc(Cl)cc1 | 190% | –
33 | CC(CNC1CCCCC1)OC(=O)c1ccccc1 (configuration not stated) | -39.4% [at 14.2 µM] | –
34 | C[C@@H]1CC[C@H]2[C@@H](C)C(=O)O[C@@H]3OC4(C)CC[C@@H]1C32OO4 (some centres not stated) | 171% [at 57.5 µM] | –
35 | Oc1cc(Cl)ccc1Oc1ccc(Cl)cc1Cl | – | 3350 nM (active)
36 | CCCCN(CCCC)CC(O)c1cc(Cl)cc2c1-c1ccc(Cl)cc1C2=Cc1ccc(Cl)cc1 (configuration not stated) | 164% | –
37 | CCCCCCCCCCOc1cc2c(=O)c(C(=O)OCC)c[nH]c2cc1OCC | -98.2% | –
